Source: PubChem BioAssay (National Center for Advancing Translational Sciences (NCATS))
Hits are enriched below; roughly 18% of the tested compounds scored in any of these assays.
TDP1 inh – qHTS Assay for Inhibitors of Tyrosyl-DNA Phosphodiesterase (TDP1). Tyrosyl-DNA phosphodiesterase 1 (Homo sapiens), Q9NUW8. recombinant TDP1, AlphaScreen DNA substrate cleavage. Potency, µM (top dose mostly 130 µM), without a hit: at the top dose activity change, negative = inhibition, hits mostly inhibitors. hit rate 0.28% among 350,000. AID 485290, 2010; note: nearly all actives have a fitted effect of over 40% in size
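Steps: enzyme plus compound, 15 min RT; add biotin/phosphotyrosine-FITC oligonucleotide (15 nM final), react 5 min; add donor/acceptor beads (10 ug/ml final), 10 min; read AlphaScreen. Tdp1 at 1 nM final.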
GCN5L2 inh – qHTS Assay for Inhibitors of GCN5L2; Histone acetyltransferase KAT2A (Homo sapiens), Q92830; GCN5L2 HAT assay, ThioGlo1 CoA-SH fluorescence; Potency, µM (top dose mostly 58.9 µM), for the others: at the top dose activity change, negative = inhibition, actives largely listed as inhibitors; hit rate 0.21% among 390,000
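qHTS, 1536-well. 20nM enzyme, pH 7.5 HEPES/EDTA/Tween-20 buffer; 15 min compound preinc., RT. Start: 75uM H3(1-25), 70uM AcCoA, 50uM ThioGlo1. Read Ex340/Em540 at t=0 (autofluorescence flag) and t=20 min.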
DT40 TDP1 no CPT – qHTS for Inhibitors of human tyrosyl-DNA phosphodiesterase 1 (TDP1): qHTS in cells in absence of CPT; DT40 Tdp1-/- hTDP1 cells, no CPT, ATP luminescence, 48 h; hit rate 15% among 420,000; Potency, µM (top dose mostly 46.2 µM), without a hit: top-dose activity change, negative = growth inhibition, usual class: inhibitors; note: nearly all actives have a fitted effect of over 55% in size
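Readout: luminescence from CellTiter-Glo after 30 min in the dark at RT. Cells: DT40 Tdp1-/- with stable hTDP1, 400/well. Exposure: compounds alone, ≥48 hr, 37 °C.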
VDR inh – Inhibitors of the vitamin D receptor (VDR): qHTS | Vitamin D3 receptor (Homo sapiens), P11473 | Potency, µM, for the others: max response, negative = inhibition, hits mostly inhibitors | hit rate 0.93% among 400,000 | AID 504847, 2011 | VDR-SRC2-3 peptide fluorescence polarization, 2 h
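FP read-out; VDR + SRC2-3 coactivator peptide; 23 nl compound by pintool; 2 h RT incubation; reagents held at 4 deg C, protected from light.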
TDP1 cell CPT – qHTS for Inhibitors of human tyrosyl-DNA phosphodiesterase 1 (TDP1): qHTS in cells in presence of CPT. AID 686979, 2013. chicken DT40 Tdp1-/-;hTDP1 cells + 20 nM CPT, ATP luminescence, 48 h. hit rate 12% among 420,000. Potency, µM (top dose mostly 46.2 µM), inactives show top-dose activity change, negative = growth inhibition, actives largely listed as inhibitors; note: nearly all actives have a fitted effect of over 55% in size
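Chicken DT40 Tdp1-/- cells complemented with human TDP1, 400 cells/well, exposed to compounds plus 20 nM camptothecin for at least 48 h at 37 C; viability read as ATP content by CellTiter-Glo luminescence.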
PLK1 PBD inh – qHTS for Inhibitors of PLK1-PDB (polo-like kinase 1 - polo-box domain): Primary Screen; hit rate 2.8% among 360,000; Serine/threonine-protein kinase PLK1 (Homo sapiens), P53350; Plk1 PBD binding of FITC phosphopeptide, fluorescence polarization; Potency, µM, for the others: max response, negative = inhibition, hits mostly inhibitors; note: series mostly up to about 57 µM; nearly all actives have a fitted effect of over 65% in size
Target sequence (P53350 whole entry, looked up, the tested form may be a part): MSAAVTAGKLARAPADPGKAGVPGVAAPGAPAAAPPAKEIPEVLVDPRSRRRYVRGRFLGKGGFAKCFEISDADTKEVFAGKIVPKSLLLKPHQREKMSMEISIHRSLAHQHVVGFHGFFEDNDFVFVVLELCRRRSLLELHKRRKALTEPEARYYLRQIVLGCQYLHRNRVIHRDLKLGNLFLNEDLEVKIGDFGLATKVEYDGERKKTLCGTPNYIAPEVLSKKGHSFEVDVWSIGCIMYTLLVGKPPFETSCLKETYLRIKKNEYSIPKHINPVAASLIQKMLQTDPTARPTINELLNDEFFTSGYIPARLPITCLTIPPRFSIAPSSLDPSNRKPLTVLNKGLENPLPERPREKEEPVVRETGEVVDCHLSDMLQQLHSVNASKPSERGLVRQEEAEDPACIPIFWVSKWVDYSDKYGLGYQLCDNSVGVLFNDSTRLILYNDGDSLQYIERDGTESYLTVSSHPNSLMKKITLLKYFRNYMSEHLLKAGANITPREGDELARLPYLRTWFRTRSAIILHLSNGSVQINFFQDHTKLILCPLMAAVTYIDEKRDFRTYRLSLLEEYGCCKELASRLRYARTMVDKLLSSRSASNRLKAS
Numbers without * were called inactive; ? = inconclusive; . = no result given; [ ] = another dose, or the depositor's remark. Calls come from the whole dose curve; as a rule, active = well fitted curve in the direction sought with a large enough effect; inconclusive = small, poorly fitted or top-dose-only effect, or another doubt; inactive = no such curve, though single readings can be large; an effect the other way counts as inactive or inconclusive. % is set by controls: 0 for no effect and ±100 for the full control effect; potency is the fitted concentration of half-maximal effect.

SMILES	TDP1 inh	GCN5L2 inh	DT40 TDP1 no CPT	VDR inh	TDP1 cell CPT	PLK1 PBD inh
CSc1ncc(Cl)c(C(=O)Nc2nc3ccc(F)cc3s2)n1	4.9%	-4.7%	4.0%	18.3%	1.4%	.
CCC(CO)Oc1cc(NCc2ccccc2O)c2ncn(C(C)C)c2c1 (centres undefined)	7.5%	-6.1%	18.4µM*	-10.5%	14.6µM*	-8.2%
Clc1ccc(-c2cc3ccccc3nc2N2CCOCC2)cc1	.	-10.6%	?	?	?	15µM*
CCCCNC(=O)c1nc(C2CCN(S(=O)(=O)c3cccc(C(F)(F)F)c3)CC2)oc1-c1cccc(C(F)(F)F)c1	.	.	6.3%	.	0.3%	-3.1%
Cc1ccc(-n2c(=O)c3oc4ccccc4c3n(CC(=O)Nc3ccc(F)c(Cl)c3)c2=O)cc1C	-2.6%	0.0%	-19.4%	-0.5%	-14.4%	.
CC(C)NC(=S)NNc1ncnc2sc3c(c12)CC(C)(C)OC3	.	.	?	-5.4%	-5.5%	-14.5%
COc1cccc(N2CCN(C(=O)c3ccc(C)c(NC(=O)c4nsc5ccccc45)c3)CC2)c1	8.1%	-6.0%	18.4µM*	10.1%	?	.
O=CN1CCCN(C(=O)c2cc(NC(=O)c3ccccc3)cc3ncn(C4CCCC4)c23)CC1	.	.	-13.0%	.	20.0%	.
CCOC(=O)C1=C(C)NC(=O)CC1c1ccccc1OC (centres undefined)	-1.2%	-3.8%	1.5%	-5.3%	-25.0%	6.6%
Nc1ccc(CC(N)c2csc(Nc3cc(Oc4ccccc4)ncn3)n2)cc1 (centres undefined)	.	.	23.1µM*	.	?	-1.7%
Cc1ccc(-n2c(-c3ccc(Br)cc3)nc3c(cnn3-c3ccccc3)c2=O)cc1	-14.5%[12.3 µM]	-10.5%	20.6µM*	18.0%	?	.
C=C1C=CS(=O)(=O)N(C(C)C(=O)OC)C1 (centres undefined)	0.3%	.	.	-9.2%	.	.
Cc1nn(C(C)C(=O)NC2CCC(C)CC2)c(=O)c2cc3sccc3n12 (centres undefined)	1.0%	-0.9%	?	-10.3%	14.6µM*	.
O=c1c2[nH]c3ccccc3c2nc2n1CCS2	0.0%	-9.2%	-15.0%	3.6%	-5.8%	-3.5%
CCOc1ccccc1/C=N/Nc1ccc(Cl)nn1	.	-9.4%	-21.2%	-1.2%	4.7%	-8.1%
CC[C@H](CO)Oc1cc(NCc2ccc(Cl)c(Cl)c2)c2ncn(C(C)C)c2c1	8.2%	-6.0%	?	-13.7%	16.4µM*	1.6%
CC(=O)OCC(NC(=O)C(Cc1ccccc1)NC(=O)OC(C)(C)C)C1OC(n2cc(C)c(=O)[nH]c2=O)C(OC(C)=O)C1OC(C)=O (centres undefined)	7.4%	.	.	-9.4%	.	.
CC(=O)Nc1cccc(N/C(N)=N/c2nc(C)cc(C)n2)c1	2.5%	1.1%	-12.1%	5.5%	25.9µM*	-3.3%
CCn1c(SCC(=O)c2ccccc2)nnc1-c1cc2cc(Br)ccc2o1	3.2%	-2.0%	9.2µM*	-20.4%	?	-6.4%
CCCNC(=O)c1ccc(N2CCC3(CC2)CC(c2ccccc2)=NO3)c(NC(=O)c2ccccc2)c1	.	?	14.6µM*	3.1%	5.8µM*	0.0%
C/C(=N/NC(=O)c1ccoc1C)c1ccc(N2CCOCC2)cc1	-10.3%	-6.3%	-16.6%	-10.3%	-2.6%	-3.8%
CCN(C(=O)C1CSC2(C)CCC(=O)N12)c1nc2c(C)cccc2s1 (centres undefined)	-0.6%	-6.1%	-2.9%	-16.3%	?	-3.8%
Cc1ccc(N2C(=O)C(CC(=O)Nc3ccc(F)cc3)N(Cc3ccc4c(c3)OCO4)C2=O)cc1 (centres undefined)	6.4%	-8.6%	16.4µM*	-4.2%	?	.
COc1ccc(CN(C)C(=O)Cn2cnc3c(SC)nc(N)nc32)cc1OC	-0.1%	-3.9%	20.6µM*	9.1%	14.6µM*	-12.2%
CCSC1=C(C#N)C2(CCCC2)C(C#N)=C(N)N1	-1.0%	-2.9%	16.4µM*	-27.6%	7.31µM*	2.99µM*
SMILES	TDP1 inh	GCN5L2 inh	DT40 TDP1 no CPT	VDR inh	TDP1 cell CPT	PLK1 PBD inh
Cc1cccc(N2CCN(C(=O)c3cnn(-c4ccccc4)c3C3CCN(C(=O)OC(C)(C)C)CC3)CC2)c1C	2.1%	2.2%	16.4µM*	4.5%	?	.
COc1ccc2[nH]cc(CCNC(=O)C3CCCO3)c2c1 (centres undefined)	5.4%	-5.5%	13.7%	-23.7%	?	?
Cc1ncc(CO)c2c1Oc1nc(-c3ccccc3F)nc(SCC(=O)N3CCCCC3)c1C2	7.7%	0.9%	?	2.2%	?	.
C=CCn1c(NC(C)c2cc(Cl)ccc2O)nc2ccccc21 (centres undefined)	7.4%	-10.1%	?	3.0%	?	-1.8%
COC(=O)Cc1ccc(NC(=S)Nc2ccccn2)cc1	4.8%	3.5%	?	-4.7%	?	-2.4%
CC1=C(C(=O)OC2CCCCCC2)C(c2cccc(F)c2F)CC(=O)N1 (centres undefined)	0.0%	5.0%	?	-23.5%	?	.
COC(=O)[C@@H]1Cc2c([nH]c3ccccc23)C(C)(C)N1C(=O)CCl	.	-3.1%	23.1µM*	-1.7%	18.4µM*	-9.4%
CCOc1ccc(NC(=O)C2CCN(S(=O)(=O)c3c(C)noc3/C=C/c3cccs3)CC2)cc1	2.3%	2.6%	?	-1.1%	?	.
C[C@H](CO)N1C[C@H](C)[C@@H](CN(C)S(C)(=O)=O)Oc2c(NC(=O)Nc3ccc4c(c3)OCO4)cccc2C1=O	2.4%	1.4%	-7.9%	-12.9%	-9.0%	-14.4%
COc1cc(C(=O)NNC(=S)NC(=O)c2ccccc2C)cc(OC)c1OC	7.9%	2.8%	?	-2.1%	16.4µM*	-2.7%
CCCC(=O)Nc1nc(C)c(-c2csc(Nc3ccc(Cl)cc3)n2)s1	4.1%	-8.7%	?	-17.0%	11.6µM*	-23.6%
C#CCn1c(=NC(=O)c2ccco2)sc2cccc(Cl)c21	4.2%	-5.1%	-18.3%	2.8%	-7.4%	-8.2%
Cc1ccc(N2C(=O)CC(Sc3cccs3)C2=O)cc1 (centres undefined)	8.6%	-2.1%	5.8µM*	-17.8%	16.4µM*	0.0%
CCS(=O)(=O)c1ccc2oc(Nc3ccc(C(C)(C)C)cc3)nc2c1	0.0%	-7.6%	14.6µM*	-5.3%	16.4µM*	-10.3%
O=C(C=Cc1ccccc1)c1cc(Br)ccc1O	.	.	?	?	?	-22.5%
COc1ccccc1NC(=O)c1c(NCc2ccc(OC)c(OC)c2OC)sc2c1CCCC2	1.9%	-7.0%	?	5.3%	?	.
CCCOC(=O)c1cccc(Nc2nc(-c3cccnc3)nc3ccccc23)c1	2.7%	-4.7%	3.26µM*	-5.4%	9.2µM*	4.2%
